Measured values published in PubChem BioAssay (NCATS).
“And” between values parts separate entries of the source, which are not always exact repeats. Equal entries are not always repeated. Results filed as inconclusive are left out. Where a call stands in place of a potency, no number is given. The source made the active and inactive calls. Unless noted, calls come from the whole dose curve; as a rule, active = well fitted curve in the direction sought with a large enough effect; inconclusive = small, poorly fitted or top-dose-only effect, or another doubt; inactive = no such curve, though single readings can be large; an effect the other way counts as inactive or inconclusive.

How the values were obtained:
[1] = qHTS for compounds that reverse cellular toxicity of Amyloid beta (A-beta) peptide in yeast: LOPAC Validation Assay (AID 720559)
Method in brief: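 Yeast cells expressing toxic A-beta were combined with pinned compounds in growth medium and incubated 48 hr at 30 C. Growth was read as absorbance at 600 nm and normalized to DMSO and to an equimolar FeCl3/clioquinol positive control.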

[2] = qHTS for Activators of Parkin Expression: LOPAC Validation Assay (NLuc Reporter) (AID 720572)
Method in brief: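 Parkin promoter-driven FLuc/NLuc neuronal reporter cells; 24 h plating, 7-pt dose response, 24 h at 37 C/5% CO2; FLuc then NanoLuc reagent, 10 min each, luminescence; DMSO/positive control normalized.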

[3] = qHTS for Activators of Parkin Expression: LOPAC Validation Assay (FLuc Reporter) (AID 720573)
Method in brief: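 Neuronal cell line stably carrying FLuc/NLuc coincidence reporter under Parkin promoter; cells plated 24 h, then compounds added in 7-point dose response for 24 h at 37 C. FLuc luminescence read; normalized to DMSO and positive control (100%).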

[4] = target: T1, Hexokinase-4 (Homo sapiens) + Glucokinase regulatory protein (Homo sapiens) (UniProt P35557+Q14397); experiment: qHTS assay for inhibitors of recombinant human GCK-GKRP interaction: Diaphorase-coupled assay (AID 743205)
Method in brief: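 GST-GCK (10 nM) with FLAG-GKRP (10 nM), 5 mM glucose and 0.4 mM ATP in pH 7.6 Hepes; compounds preincubated 20 min with substrate. G6PDH/diaphorase coupling converts resazurin to resorufin, read kinetically (ex 525/em 590 nm) for 30 min.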

[5] = target: T1, Hexokinase-4 (Homo sapiens) + Glucokinase regulatory protein (Homo sapiens); experiment: qHTS assay for inhibitors of recombinant human GCK-GKRP interaction: ADP-Glo assay (AID 743206)
Method in brief: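 GST-GCK and FLAG-GKRP (15 nM each in the dispensed mix, with 2 uM S6P) react with 0.4 mM ATP and 5 mM glucose (final) in Hepes pH 7.6 for 60 min at room temperature. ADP is measured by ADP-Glo luminescence.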

[6] = target: T1, Hexokinase-4 (Homo sapiens) + Glucokinase regulatory protein (Homo sapiens); experiment: qHTS assay for inhibitors of recombinant human GCK-GKRP interaction: HTRF assay (AID 743207)
Method in brief: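 GST-GCK and FLAG-GKRP (5 nM each) were combined with 2 uM S6P in pH 7.1 Hepes/MgCl2/KCl/DTT buffer, then compound and anti-FLAG XL665/anti-GST K antibodies were added. After 60 min at room temperature, HTRF 665/615 nm emission was read.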

[7] = qHTS Assay for Identifying Gametocytocidal Compounds (AID 743244); note: potency is the fitted concentration of half-maximal effect;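 for max response: actives lower the fluorescent signal which means gametocytes are killed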; conditions: P. falciparum 3D7 stage III-V gametocytes, alamarBlue, 72 h; max response: stronger effect = lower value
Method in brief: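 Stage III–V gametocytes of P. falciparum 3D7 were seeded at 20,000 cells/well onto pre-dispensed compounds. After 72 h, 37 °C, 5% CO2, alamarBlue was added for another 24 h.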

[8] = qHTS assay for measurement of the activity of small molecule inhibitors on Zika virus induced Caspase-3 activity in human iPSC derived neural progenitor cells (hNPCs) (AID 1224857); note: nearly all actives have a fitted effect of over 65% in size
Method in brief: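 Values are percent inhibition of virus-induced caspase-3/7 signal, scaled between uninfected cells and ZIKV-infected cells. Infection used 2 FFU/cell for 6 h after 1 h compound exposure.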

[9] = qHTS profiling of the MIPE4 collection as inhibitors of Plasmodium falciparum (3D7) proliferation (AID 743344; call rule not given here); conditions: P. falciparum 3D7 in erythrocytes, SYBR Green DNA fluorescence, 72 h; at 28.5 µM (top of the series)
Method in brief: (§1)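 Erythrocytes infected with P. falciparum (0.3% parasitemia, 2.5% hematocrit) incubated with compounds 72 h at 37 C, 5% CO2. Lysis with saponin/Triton buffer containing SYBR Green I, overnight at room temperature in the dark; DNA fluorescence (485/535 nm) normalised to 0.29 uM artemisinin and DMSO.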

[10] = qHTS profiling of the MIPE4 collection as inhibitors of Plasmodium falciparum (DD2) proliferation (AID 743345; call rule not given here); conditions: P. falciparum Dd2 in erythrocytes, SYBR Green DNA, 72 h; at 28.5 µM (top of the series)
Method in brief: as §1

[11] = qHTS profiling of the MIPE4 collection as inhibitors of Plasmodium falciparum (DD2) proliferation (Rep 2) (AID 743346; call rule not given here); conditions: P. falciparum Dd2 in erythrocytes, SYBR Green DNA, 72 h; at 28.5 µM (top of the series)
Method in brief: as §1

[12] = qHTS profiling of the MIPE4 collection as inhibitors of Plasmodium falciparum (HB3) proliferation (AID 743347; call rule not given here); conditions: P. falciparum HB3 in erythrocytes, SYBR Green DNA, 72 h; at 28.5 µM (top of the series)
Method in brief: as §1

T1 sequence (P35557 whole entry, looked up): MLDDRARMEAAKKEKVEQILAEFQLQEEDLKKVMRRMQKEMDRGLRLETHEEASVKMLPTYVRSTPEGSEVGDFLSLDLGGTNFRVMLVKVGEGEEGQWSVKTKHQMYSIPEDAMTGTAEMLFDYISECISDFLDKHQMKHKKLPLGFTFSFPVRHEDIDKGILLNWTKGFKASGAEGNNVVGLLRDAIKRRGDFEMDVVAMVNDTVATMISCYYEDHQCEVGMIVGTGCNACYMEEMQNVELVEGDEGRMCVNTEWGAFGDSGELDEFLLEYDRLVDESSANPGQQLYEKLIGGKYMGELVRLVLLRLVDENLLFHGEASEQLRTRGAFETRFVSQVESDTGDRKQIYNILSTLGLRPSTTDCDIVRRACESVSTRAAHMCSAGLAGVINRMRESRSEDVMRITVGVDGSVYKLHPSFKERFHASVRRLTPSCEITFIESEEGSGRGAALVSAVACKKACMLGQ
T1 sequence (Q14397 whole entry, looked up): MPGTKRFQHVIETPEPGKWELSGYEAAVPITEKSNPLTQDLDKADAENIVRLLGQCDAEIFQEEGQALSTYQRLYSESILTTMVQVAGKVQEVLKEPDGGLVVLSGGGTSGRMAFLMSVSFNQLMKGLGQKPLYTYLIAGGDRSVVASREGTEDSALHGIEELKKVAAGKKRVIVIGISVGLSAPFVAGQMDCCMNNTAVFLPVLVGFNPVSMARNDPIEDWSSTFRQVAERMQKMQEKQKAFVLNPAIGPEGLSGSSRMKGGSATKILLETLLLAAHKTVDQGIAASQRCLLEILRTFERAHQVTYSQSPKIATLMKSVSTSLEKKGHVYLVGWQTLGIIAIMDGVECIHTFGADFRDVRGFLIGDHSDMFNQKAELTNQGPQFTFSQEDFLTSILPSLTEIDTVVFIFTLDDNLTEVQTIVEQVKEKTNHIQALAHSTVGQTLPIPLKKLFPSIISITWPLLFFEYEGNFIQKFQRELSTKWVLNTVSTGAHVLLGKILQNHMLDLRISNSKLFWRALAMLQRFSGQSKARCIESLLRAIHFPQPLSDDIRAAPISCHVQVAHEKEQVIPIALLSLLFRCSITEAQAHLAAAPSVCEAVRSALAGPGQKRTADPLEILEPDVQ

SMILES	outcome [1]	Potency [2]	outcome [3]	outcome [4]	outcome [5]	Potency [6]	max response [7]	outcome [8]	Potency [7]	parasite growth, % of DMSO control [9]	parasite growth remaining, % of DMSO control (lower = more inhibition) [10]	parasite growth, % of control (lower = inhibition) [11]	growth, % of control [12]
CCN1CCc2nc(N)oc2CC1	inactive	inactive	inactive	inactive	inactive	inactive	11% (inactive) and 14% (inactive)	inactive	–	–	–	–	–
NC1=NCC2c3ccccc3Cc3ccccc3N12 (stereo not given)	inactive	inactive	inactive	inactive	inactive	inactive	-4.93% (inactive) and 13.9% (inactive)	inactive	–	–	–	–	–
CCCNC(C)C(=O)Nc1ccccc1C (stereo not given)	inactive	inactive	inactive	inactive	inactive	inactive	7.26% (inactive) and 27.6% (inactive)	inactive	–	–	–	–	–
CC(=O)OC(C)C[N+](C)(C)C (stereo not given)	inactive	inactive	inactive	inactive	inactive	inactive	-4.19% (inactive) and 23.1% (inactive)	inactive	–	–	–	–	–
NC(N)=NC(=O)Cc1c(Cl)cccc1Cl	inactive	inactive	inactive	inactive	inactive	inactive	5.89% (inactive) and 26.9% (inactive)	inactive	–	–	–	–	–
COCCCC/C(=N\OCCN)c1ccc(C(F)(F)F)cc1	inactive	inactive	inactive	inactive	inactive	inactive	20.1% (inactive)	inactive	–	–	–	–	–
CCc1c(C)[nH]c2c1C(=O)C(CN1CCOCC1)CC2 (stereo not given)	inactive	inactive	inactive	inactive	inactive	inactive	2.02% (inactive) and 26.2% (inactive)	inactive	–	–	–	–	–
CCN(CC)CC(=O)Nc1c(C)cccc1C	inactive	inactive	inactive	inactive	inactive	inactive	0.639% (inactive) and 6.44% (inactive)	inactive	–	–	–	–	–
CN(C)C(=O)Oc1cccc([N+](C)(C)C)c1	inactive	inactive	inactive	inactive	inactive	inactive	5.44% (inactive) and 20.8% (inactive)	inactive	–	–	–	–	–
CCNC(=O)N1CCN(CCCC(c2ccc(F)cc2)c2ccc(F)cc2)CC1	inactive	inactive	inactive	inactive	inactive	inactive	-23% (inactive) and -10.4% (inactive)	inactive	–	–	–	–	–
CN(C(=O)CCCOc1ccc2[nH]c(=O)ccc2c1)C1CCCCC1	–	inactive	inactive	inactive	inactive	inactive	-2.24% (inactive) and 11% (inactive)	inactive	–	–	–	–	–
O=C1CC2(CCCC2)CC(=O)N1CCCCN1CCN(c2ncccn2)CC1	–	inactive	inactive	inactive	inactive	inactive	–	inactive	–	–	–	–	–
NC(=O)c1cn(Cc2c(F)cccc2F)nn1	inactive	inactive	–	inactive	inactive	inactive	3.65% (inactive) and -7.75% (inactive)	inactive	–	–	–	–	–
C[N+](C)(C)CCOC(N)=O	inactive	inactive	inactive	inactive	inactive	inactive	20.5% (inactive) and 14.2% (inactive)	inactive	–	–	–	–	–
CCN(CC)CCCN(c1ccccc1)C1Cc2ccccc2C1	–	inactive	inactive	inactive	inactive	inactive	–	inactive	–	–	–	–	–
NC/C=C/C(=O)O	–	inactive	inactive	inactive	inactive	inactive	18.4% (inactive) and 29.6% (inactive)	inactive	–	–	–	–	–
CCOC(=O)c1cnc2c(cnn2CC)c1NN=C(C)C	inactive	inactive	inactive	inactive	inactive	inactive	1.49% (inactive) and 6.62% (inactive)	inactive	–	–	–	–	–
CCCCNc1ccc(C(=O)OCCN(C)C)cc1	–	inactive	inactive	inactive	inactive	inactive	-1.47% (inactive) and 12.4% (inactive)	inactive	–	–	–	–	–
C[C@]12CC[C@@H]3c4ccc(O)cc4C[C@@H](CCCCCCCCCS(=O)CCCC(F)(F)C(F)(F)F)[C@H]3[C@@H]1CC[C@@H]2O (stereo not given in full)	–	inactive	inactive	inactive	inactive	inactive	–	inactive	–	–	–	–	–
c1cc(CN2CCCCC2)cc(OCCCNc2nc3ccccc3s2)c1	inactive	inactive	inactive	inactive	inactive	inactive	-9.42% (inactive)	inactive	–	–	–	–	–
Cc1ccc(/C(=C\CN2CCCC2)c2ccccn2)cc1	inactive	inactive	inactive	–	–	–	24.5% (inactive) and 21.6% (inactive)	inactive	–	–	–	–	–
CCc1cccc(N(C)C(N)=Nc2cccc3ccccc23)c1	inactive	inactive	inactive	inactive	inactive	inactive	-2.27% (inactive) and 4.9% (inactive)	inactive	–	–	–	–	–
O=C1NCN(c2ccccc2)C12CCN(CCCC(c1ccc(F)cc1)c1ccc(F)cc1)CC2	inactive	inactive	inactive	inactive	inactive	inactive	–	inactive	10 µM (active)	5.05%	9.4%	11.8%	4.02%
